Experimental data as given in PubChem BioAssay (NCATS).
Records with an inconclusive call do not appear. The source made the active and inactive calls. Unless noted, calls follow the shape of the dose curve; as a rule, active = well fitted curve in the direction sought with a large enough effect; inconclusive = small, poorly fitted or top-dose-only effect, or another doubt; inactive = no such curve, though single readings can be large; an effect the other way counts as inactive or inconclusive.

Assays:
[1] = target: Thioredoxin reductase 1, cytoplasmic (Rattus norvegicus) (UniProt O89049); test: qHTS Assay for Substrates of Mammalian Selenoprotein Thioredoxin Reductase 1 (TrxR1) (AID 488772);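 also: NADPH fluorescence in the first read after selenite addition and not the 8 min delta; series mostly up to about 57 µM; 0% is about no effect; a drop in NADPH fluorescence below the no-compound background marks a TrxR1 substrate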
How it was run: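 Quantitative HTS in Tris-HCl buffer at pH 7.5 with EDTA and Tween-20, using rat TrxR1, 400 uM NADPH and 400 uM selenite (final). A fall in initial NADPH fluorescence relative to background marked substrate behaviour.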

[2] = target: Thioredoxin reductase 1, cytoplasmic (Rattus norvegicus) (UniProt O89049); test: qHTS Assay for Inhibitors of Mammalian Selenoprotein Thioredoxin Reductase 1 (TrxR1) (AID 488773); details: Potency: inhibition;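 also: drop in NADPH fluorescence over an 8 min run after selenite addition; series mostly up to about 57 µM; % is scaled to controls: 0 for no effect and ±100 for the full control effect; nearly all actives have a fitted effect of over 40% in size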
How it was run: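 Steps: enzyme (90 nM) plus NADPH (400 uM final), 5 min at ~22 deg C; compound added, 15 min; selenite (400 uM final) added; fluorescence followed for 8 min. Concentration-response curves derived from the normalized delta values.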

[3] = target: M-phase phosphoprotein 8 (Homo sapiens) (UniProt Q99549); test: qHTS Validation Assay for Inhibitors for MPP8 Chromodomain Interactions with Methylated Histone Tails (AID 488949);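 also: 50 nM MPP8 with 50 nM peptide preformed then compounds added for 30 min; AlphaScreen signal from MPP8 chromodomain bound to biotinylated H3K9me3 peptide; top concentration of the series differs between compounds; % is scaled to controls: 0 for no effect and ±100 for the full control effect; nearly all actives have a fitted effect of over 55% in size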
How it was run: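 Chemiluminescent proximity assay: histidine-tag capture via nickel acceptor beads, biotin peptide via streptavidin donor beads. Protein and peptide each at 50 nM, pH 7.4, with 30 min incubations at room temperature for complex formation, compound exposure and bead binding.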

[4] = target: Chromobox protein homolog 1 (Homo sapiens) (UniProt P83916); test: qHTS Validation Assay for Inhibitors of HP1-beta Chromodomain Interactions with Methylated Histone Tails (AID 488953);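 also: loss of AlphaScreen luminescence from HP1-beta binding biotinylated H3K9me3 peptide; series mostly up to about 110 µM; % is scaled to controls: 0 for no effect and ±100 for the full control effect; nearly all actives have a fitted effect of over 50% in size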
How it was run: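 50 nM HP1-beta + 50 nM biotin-H3(1-18)K9me3, PBS pH 7.4, 0.01% Tween-20, 30 min RT; compound added, 30 min RT; AlphaScreen beads 10 ug/mL final, 30 min dark; luminescence read.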

[5] = target: Methanococcus maripaludis chaperonin (MmCpn) (UniProt Q6LX38); test: High-Throughput Screening for Modulators of Cytosolic Chaperonin Activity: MmCpn Primary Screen (AID 488978); also: 0% is about no effect
How it was run: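 HTRF readout (320 nm excitation, 590/665 nm emission) of ADP generated by 50 nM MmCpn hydrolysing 30 uM ATP during 10 min at 37C; compound preincubated 5 min RT.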

[6] = target: Transient receptor potential cation channel subfamily V member 1 (Homo sapiens) (UniProt Q8NER1); test: HTS Assay for Compounds that Act as Enhancers of the Vanilloid Receptor 1 (AID 488979); also: 0% is about no effect
How it was run: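 TRPV1-expressing cells loaded with Fluo-8 calcium dye; compounds added and calcium influx read kinetically for 3 min (agonist phase), then capsaicin at EC20 added and read 2 min more for enhancement. Fluorescence ex 480/em 520 nm.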

[7] = target: Thyrotropin receptor (Homo sapiens) (UniProt P16473); test: qHTS Assay for Antagonists of the Thyroid Stimulating Hormone Receptor (AID 488980); also: series mostly up to about 58 µM; 0% is about no effect
How it was run: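 Inhibition of TSH-stimulated cAMP accumulation was quantified by homogeneous time-resolved FRET in TSHR-transfected HEK293 cells. Agonist: TSH, 4 nM final (EC80).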

[8] = target: D(1A) dopamine receptor (Homo sapiens) (UniProt P21728); test: HTS Assay for Allosteric Agonists of the Human D1 Dopamine Receptor: Primary Screen for Agonists (AID 488981); also: 0% is about no effect
How it was run: (§1)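 Tetracycline-induced HEK293 T-REx cells force-coupled to calcium signalling were incubated overnight at 30 C and dye-loaded at room temperature. Calcium flux over 180 s after compound addition flagged agonists; a further 180 s read after EC20 dopamine flagged potentiators.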

[9] = target: D(1A) dopamine receptor (Homo sapiens) (UniProt P21728); test: HTS Assay for Allosteric Agonists of the Human D1 Dopamine Receptor: Primary Screen for Potentiators (AID 488982); also: 0% is about no effect
How it was run: as §1

[10] = Validation screen for small molecules that induce genotoxicity in human embryonic kidney (HEK293T) cells expressing luciferase-tagged ELG1 (AID 493106); also: 0% is about no effect
How it was run: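 Luminescence from an ELG1-luciferase fusion serves as the read-out, rising when genetic stress elevates ELG1 protein. HEK293T reporter cells (2,000 per well) received 23 nL compound, incubated 16 hr at 37 °C, then ONE-Glo for 30 min at room temperature.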

[11] = target: ATPase family AAA domain-containing protein 5 (Homo sapiens) (UniProt Q96QE3); test: Validation screen for small molecules that inhibit ELG1-dependent DNA repair in human embryonic kidney (HEK293T) cells expressing luciferase-tagged ELG1 (AID 493107);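 also: cells co-treated with the DNA-damaging agent 5-fluorouridine alongside compound; series mostly up to about 46 µM; % is scaled to controls: 0 for no effect and ±100 for the full control effect; inhibitors lower the ELG1-luciferase luminescence signal; nearly all actives have a fitted effect of over 70% in size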
How it was run: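 Luminescence from ONE-Glo, developed 30 min at room temperature, served as read-out of ELG1-luciferase levels. Beforehand, reporter HEK293T cells received 5-fluorouridine plus test compound for 16 hr at 37 °C.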

[12] = target: Thyrotropin-releasing hormone receptor (Homo sapiens) (UniProt P34981); test: qHTS for Small Molecule Agonists and Allosteric Enhancers of Human TRH Receptor: Validation Screen for Agonists (AID 493127;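 active = calcium activation more than 3 SD above the typical response in the agonist read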;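 also: intracellular calcium rise by fluo-8 fluorescence before TRH EC20 addition; 0% is about no effect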); details: TRH receptor agonist cell assay; at 2 µM; stronger effect = higher value
How it was run: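 Cells 2000/well, 10% FCS, 18 h 33.5C/5% CO2 → fluo-8 Ca dye, RT 30 min–1.5 h → FDSS baseline 10 × 1 s → compound added → 230 cycles (1 s/cycle) agonist mode. TRH controls.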

[13] = Nrf2 qHTS screen for inhibitors: Validation (AID 493153; active = well fitted inhibition curve with a large enough effect in the main read-out, with a control signal flat, not every such curve was filed as active); details: viability change: measured here: cytotoxicity max response
How it was run: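 Luminescence from an ARE-firefly luciferase reporter in A549 cells gives Nrf2 inhibition; an earlier CellTiter-Fluor fluorescent read flags cytotoxicity. Cells in 5% FBS OPTI-MEM received compound dilution series for 18-24 h at 37°C.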

[14] = qHTS for Inhibitors of Cell Surface uPA Generation: Validation Assay (AID 493164); also: 0% is about no effect
How it was run: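 RAW 264.7 cells (4000/well) were plated overnight, then exposed for 18 h at 37 C, 5% CO2 to compounds in a 7-point 1:5 titration (2.45 nM–38.3 uM final). Intracellular ATP was read by ATP-Lite luminescence.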

[15] = target: Galactokinase (Homo sapiens) (UniProt P51570); test: qHTS Validation Assay for Inhibitors of Human Galactokinase (GALK) (AID 493189); also: 0% is about no effect
How it was run: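 Enzyme activity is inferred from ATP consumption: human GALK phosphorylates galactose (100 uM) using 35 uM ATP for 1 h at room temperature, and luciferase-based Kinase-Glo Plus reports unconsumed ATP.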

[16] = target: ATP-dependent 6-phosphofructokinase (Trypanosoma brucei brucei) (UniProt O15648); test: qHTS Assay to Find Inhibitors of T. brucei phosphofructokinase: hit validation (AID 492961);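 also: luminescence reports ADP formed as PFK phosphorylates fructose-6-phosphate with ATP; series mostly up to about 51 µM; % is scaled to controls: 0 for no effect and ±100 for the full control effect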
How it was run: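 Reaction: 0.1 M triethanolamine pH 8.0, 5 mM MgCl2, F6P 0.5 mM, ATP 0.1 mM, PFK 1.25 nM, 45 min RT. Read-out: ADP-Glo luminescence. Analysis: concentration-response fits, classed by r2 and efficacy.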

Sequence of M-phase phosphoprotein 8 (Homo sapiens) (Q99549 whole entry, looked up): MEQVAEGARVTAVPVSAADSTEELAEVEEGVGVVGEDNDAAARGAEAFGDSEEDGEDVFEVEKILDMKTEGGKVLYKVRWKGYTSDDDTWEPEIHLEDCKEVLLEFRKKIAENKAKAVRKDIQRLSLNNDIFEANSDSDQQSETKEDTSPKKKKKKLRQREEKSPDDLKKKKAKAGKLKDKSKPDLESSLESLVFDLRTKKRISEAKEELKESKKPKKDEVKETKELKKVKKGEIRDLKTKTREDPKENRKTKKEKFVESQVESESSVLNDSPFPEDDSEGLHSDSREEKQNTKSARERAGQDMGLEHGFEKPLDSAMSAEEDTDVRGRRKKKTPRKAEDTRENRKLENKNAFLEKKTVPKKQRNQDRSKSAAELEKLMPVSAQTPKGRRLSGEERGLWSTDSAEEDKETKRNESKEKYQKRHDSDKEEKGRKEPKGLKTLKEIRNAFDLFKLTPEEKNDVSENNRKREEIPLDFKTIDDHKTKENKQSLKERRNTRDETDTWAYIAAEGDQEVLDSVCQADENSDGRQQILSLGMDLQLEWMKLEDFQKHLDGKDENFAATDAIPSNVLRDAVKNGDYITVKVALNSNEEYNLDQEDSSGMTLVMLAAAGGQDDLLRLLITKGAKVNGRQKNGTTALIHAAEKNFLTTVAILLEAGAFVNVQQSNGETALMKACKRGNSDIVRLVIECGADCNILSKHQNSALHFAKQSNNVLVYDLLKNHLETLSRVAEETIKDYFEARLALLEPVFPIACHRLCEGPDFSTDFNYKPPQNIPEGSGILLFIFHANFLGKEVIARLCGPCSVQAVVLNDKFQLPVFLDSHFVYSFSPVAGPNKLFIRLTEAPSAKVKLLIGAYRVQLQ
Sequence of Thioredoxin reductase 1, cytoplasmic (Rattus norvegicus) (O89049 whole entry, looked up): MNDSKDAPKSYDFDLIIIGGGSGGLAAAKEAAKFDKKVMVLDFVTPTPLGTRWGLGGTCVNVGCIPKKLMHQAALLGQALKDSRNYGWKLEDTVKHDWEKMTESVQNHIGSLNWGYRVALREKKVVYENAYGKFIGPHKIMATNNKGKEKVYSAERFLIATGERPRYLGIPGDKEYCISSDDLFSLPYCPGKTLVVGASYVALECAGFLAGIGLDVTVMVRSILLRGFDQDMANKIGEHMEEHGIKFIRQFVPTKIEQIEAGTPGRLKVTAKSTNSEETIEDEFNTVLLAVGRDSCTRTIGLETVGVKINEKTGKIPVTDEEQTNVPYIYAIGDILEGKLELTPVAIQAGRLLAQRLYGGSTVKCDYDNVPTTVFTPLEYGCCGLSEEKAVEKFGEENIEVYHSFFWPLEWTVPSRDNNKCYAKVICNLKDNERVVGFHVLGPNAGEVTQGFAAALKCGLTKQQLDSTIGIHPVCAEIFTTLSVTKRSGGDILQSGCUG
Sequence of ATP-dependent 6-phosphofructokinase (Trypanosoma brucei brucei) (O15648 whole entry, looked up): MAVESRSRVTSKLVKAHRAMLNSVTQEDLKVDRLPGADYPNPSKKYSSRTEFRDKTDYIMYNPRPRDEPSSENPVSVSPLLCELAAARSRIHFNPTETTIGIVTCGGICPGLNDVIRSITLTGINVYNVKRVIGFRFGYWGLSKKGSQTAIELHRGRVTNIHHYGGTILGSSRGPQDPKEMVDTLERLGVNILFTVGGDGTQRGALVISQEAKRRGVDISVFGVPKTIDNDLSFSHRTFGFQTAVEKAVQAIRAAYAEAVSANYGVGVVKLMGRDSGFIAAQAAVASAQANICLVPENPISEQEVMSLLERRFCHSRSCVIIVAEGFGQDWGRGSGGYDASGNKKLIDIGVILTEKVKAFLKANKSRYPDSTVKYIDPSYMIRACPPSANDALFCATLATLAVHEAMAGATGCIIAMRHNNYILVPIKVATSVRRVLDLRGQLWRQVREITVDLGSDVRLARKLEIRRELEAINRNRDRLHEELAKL
Sequence of D(1A) dopamine receptor (Homo sapiens) (P21728 whole entry, looked up): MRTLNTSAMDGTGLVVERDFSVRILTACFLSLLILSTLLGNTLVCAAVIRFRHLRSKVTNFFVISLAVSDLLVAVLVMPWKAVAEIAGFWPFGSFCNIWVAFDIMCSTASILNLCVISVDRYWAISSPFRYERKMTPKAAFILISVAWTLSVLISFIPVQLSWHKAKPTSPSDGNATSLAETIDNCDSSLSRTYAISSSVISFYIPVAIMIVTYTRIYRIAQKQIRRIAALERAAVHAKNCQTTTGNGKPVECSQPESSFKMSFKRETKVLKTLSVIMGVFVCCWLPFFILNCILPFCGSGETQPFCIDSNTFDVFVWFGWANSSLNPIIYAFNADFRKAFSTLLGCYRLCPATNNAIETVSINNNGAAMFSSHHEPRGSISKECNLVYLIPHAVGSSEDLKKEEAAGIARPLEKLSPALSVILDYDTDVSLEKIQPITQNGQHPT
Sequence of Thyrotropin-releasing hormone receptor (Homo sapiens) (P34981 whole entry, looked up): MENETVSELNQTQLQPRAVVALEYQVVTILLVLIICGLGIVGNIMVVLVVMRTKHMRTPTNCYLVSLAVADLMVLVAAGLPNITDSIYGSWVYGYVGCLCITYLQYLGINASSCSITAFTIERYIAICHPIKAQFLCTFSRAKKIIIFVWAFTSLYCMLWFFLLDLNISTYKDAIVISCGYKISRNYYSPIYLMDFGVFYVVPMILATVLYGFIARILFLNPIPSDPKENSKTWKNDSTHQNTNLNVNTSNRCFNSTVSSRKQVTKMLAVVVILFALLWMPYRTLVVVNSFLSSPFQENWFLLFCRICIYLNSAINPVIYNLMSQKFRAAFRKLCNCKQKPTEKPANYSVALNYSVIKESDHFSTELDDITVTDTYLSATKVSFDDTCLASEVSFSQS
Sequence of Chromobox protein homolog 1 (Homo sapiens) (P83916 whole entry, looked up): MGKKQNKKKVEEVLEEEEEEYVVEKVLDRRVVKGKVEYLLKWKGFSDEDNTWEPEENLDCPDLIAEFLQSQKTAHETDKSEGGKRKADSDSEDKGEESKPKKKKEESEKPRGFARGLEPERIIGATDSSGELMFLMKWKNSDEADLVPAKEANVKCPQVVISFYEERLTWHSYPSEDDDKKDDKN
Sequence of Methanococcus maripaludis chaperonin (MmCpn) (Q6LX38 1-543): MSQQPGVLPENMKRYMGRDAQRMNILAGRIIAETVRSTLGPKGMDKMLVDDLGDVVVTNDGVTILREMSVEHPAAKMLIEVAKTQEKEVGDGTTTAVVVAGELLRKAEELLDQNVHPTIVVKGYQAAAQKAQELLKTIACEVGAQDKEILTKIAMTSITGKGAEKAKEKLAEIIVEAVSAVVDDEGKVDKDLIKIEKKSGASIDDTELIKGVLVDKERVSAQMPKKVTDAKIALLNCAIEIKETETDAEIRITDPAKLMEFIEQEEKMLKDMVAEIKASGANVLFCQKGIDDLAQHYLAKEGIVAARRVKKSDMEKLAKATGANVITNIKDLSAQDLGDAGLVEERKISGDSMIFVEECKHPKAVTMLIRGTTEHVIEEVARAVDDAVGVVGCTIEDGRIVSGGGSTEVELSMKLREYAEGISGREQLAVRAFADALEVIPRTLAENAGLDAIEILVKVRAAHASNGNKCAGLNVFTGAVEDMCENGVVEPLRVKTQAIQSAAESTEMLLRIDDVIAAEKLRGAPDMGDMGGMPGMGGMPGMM
Sequence of Galactokinase (Homo sapiens) (P51570 whole entry, looked up): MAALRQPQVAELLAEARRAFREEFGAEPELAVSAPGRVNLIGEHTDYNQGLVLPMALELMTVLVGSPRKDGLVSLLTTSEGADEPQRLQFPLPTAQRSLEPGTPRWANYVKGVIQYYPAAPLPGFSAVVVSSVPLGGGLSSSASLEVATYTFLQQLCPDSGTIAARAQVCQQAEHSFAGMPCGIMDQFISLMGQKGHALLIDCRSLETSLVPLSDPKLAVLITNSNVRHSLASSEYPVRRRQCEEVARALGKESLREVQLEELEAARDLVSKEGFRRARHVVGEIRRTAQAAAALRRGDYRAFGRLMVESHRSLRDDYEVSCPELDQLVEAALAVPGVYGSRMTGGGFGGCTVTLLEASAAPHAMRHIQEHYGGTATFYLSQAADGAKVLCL
Sequence of Transient receptor potential cation channel subfamily V member 1 (Homo sapiens) (Q8NER1 whole entry, looked up): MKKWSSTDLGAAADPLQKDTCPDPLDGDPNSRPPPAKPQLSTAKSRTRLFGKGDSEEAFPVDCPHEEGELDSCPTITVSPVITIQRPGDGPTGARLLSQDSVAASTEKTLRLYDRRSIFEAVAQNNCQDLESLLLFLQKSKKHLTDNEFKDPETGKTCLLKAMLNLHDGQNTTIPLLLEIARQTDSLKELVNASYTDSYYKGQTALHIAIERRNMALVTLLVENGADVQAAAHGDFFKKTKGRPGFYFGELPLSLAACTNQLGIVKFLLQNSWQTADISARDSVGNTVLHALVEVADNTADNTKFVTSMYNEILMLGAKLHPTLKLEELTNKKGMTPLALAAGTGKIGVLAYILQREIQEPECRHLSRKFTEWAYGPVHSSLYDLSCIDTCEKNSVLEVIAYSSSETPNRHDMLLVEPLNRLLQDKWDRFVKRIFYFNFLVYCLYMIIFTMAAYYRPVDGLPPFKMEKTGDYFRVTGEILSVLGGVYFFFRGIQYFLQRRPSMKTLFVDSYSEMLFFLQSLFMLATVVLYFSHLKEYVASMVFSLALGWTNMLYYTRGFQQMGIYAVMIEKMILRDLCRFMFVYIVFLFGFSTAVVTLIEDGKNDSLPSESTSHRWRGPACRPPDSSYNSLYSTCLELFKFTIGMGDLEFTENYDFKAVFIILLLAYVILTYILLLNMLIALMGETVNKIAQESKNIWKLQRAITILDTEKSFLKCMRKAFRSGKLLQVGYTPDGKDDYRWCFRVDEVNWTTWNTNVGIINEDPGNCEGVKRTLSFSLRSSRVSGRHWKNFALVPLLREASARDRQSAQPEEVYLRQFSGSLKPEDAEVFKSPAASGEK

CC(Cc1ccc(O)cc1)NCC(O)c1cc(O)cc(O)c1 (stereo not drawn)
-4.39%: viability change [13]
inactive: outcome [1] | Potency [2] | Potency [3] | Potency [4] | outcome [5] | outcome [6] | outcome [7] | Potency [8] | outcome [9] | outcome [10] | Potency [11] | activation [12] 0.688% | outcome [13] | outcome [14] | outcome [15]

CCCCCCCCCC(CC)c1ccc(S(=O)(=O)O)cc1 (stereo not drawn)
inactive: Potency [16]

C#CC1(O)CCC2C3CCC4=CC(=O)CCC4(C)C3CCC21C (stereo not drawn)
inactive: Potency [16]
